# Tested on: VDR:RXRa (NR concentration 270 nM, RXRa partner concentration 90 nM)
# Test: PBM binding z-score (relative to random genomic background probes); higher = stronger binding; sequences stand for … in GC…GCGATTGACAGCGTAGAATGAAGG
# Procedure: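 Protein-binding microarray (Agilent 4x180K custom design, double-stranded 60-nt probes: 5' GC cap, 34-nt variable region, 24-nt constant primer region; full probe sequence given). Purified or IVT nuclear receptor:RXRα heterodimers (3:1 NR:RXRα, mostly 270:90 nM) or homodimers were incubated for 1 h in PBS with 2% milk and no ligand, then detected with Alexa488 antibodies. Fluorescence from o1-orientation probes (~5 replicates averaged) was converted to z-scores against 500 random hg19 background probes. Variable regions are seed direct-repeat (DR0–DR5) sites, all their single-nucleotide variants and half-site ablations.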
row,Sequence,PBM binding z-score
1,GCTTGTAGATCAAGGTTAAGCAAGACTAAGCTAA,0.0624
2,AGTCACAGTTCATCTAGGTAACGTAAGATATGCT,3.05
3,GGAACGAGGGCATTTGAGTTGATAGCATGGCGAT,4.22
4,TCGAGTAGCTTAGTCGGGGCATTCAGCCAACATA,-0.32
5,CCGAGTAGGTTATTGGGCATTCAGGCAACGGTGA,-0.494
6,ATATGTAGGTTATCGGGTCATTCCGTTTGCGCAT,3.86
7,ACTAGCAGGCCAATTTTGGGTCACTCAAACAAAG,0.456
8,CCTACTGGGCCAAAGCTCATTGATTCCAATGCTC,-0.593
9,CGACCTAGGTCATCCAGGACAGTGAATACATTGA,4.85
10,TCATATAGGTACAGGTGAAAGTCGAACGATATGA,0.846
11,ACTATTAGTTGAGACGAGGGCTACCGATAGGTTG,-0.103
12,ATCGAAAGGTCGAAGGCGAGTATACCCACCCGAA,2.22
13,ATAACGAGGGCACGCTGAGTTGATAGCAGAGTAG,2.27
14,TCTTGTAAATCAAAGGTTAAGAAAGCCGAAGCCT,1.07
15,TCTGATAGGTCAGTTGGTCAGCTAACGAGCTGCC,0.777
16,TCTATTAGTTGATTAGGGCAAACGAAACAGCGGA,0.637
17,CCTGCTAGGTCAATGGTCAGATAAAGCAGCTCGC,0.927
18,GGAGACAGGTGAAACGCAGGTAACTCAGGGTGGC,-0.319
19,AGAATGAGGTGATACGTAGATCAGGGAAGAAAGT,-0.0206
20,TATACAGGGTCAAACGCCAGAGTACGAATGTCGA,5

row,Sequence,PBM binding z-score
1,GGTTACGGGTCAAAGGTTATAGCATGAATAGAAT,5.46
2,GCGGCTGGGGCAAAGCAGGTTACCATAAGGTTGG,0.192
3,CGAACTAGGTCAGAACAGGACAGTGTAGGATGAT,0.86
4,TCGAGTAGGTCAGGGGCATTCAGAATGGCGTCGA,1.55
5,TCTTGTAGATCAAGCAGGTTAAGCAAGCCTGAGT,0.328
6,TAGCCTAGGTCATTCAGGGGCCAATATAGAAAGC,3.77
7,CAAACTAGGTCACGAAACGTCAAAGTCGAATGAC,2.2
8,CCTGCTAGGTCATGGTCAGCTATTCTACAGTATG,1.52
9,GCTGCTAGGTCAGGTTGGTCAGCTGACGGGTACG,0.533
10,ACTAGCAGGCCAAGTTTGGGTCACTGAAACAAAG,0.731
11,CAAACTAGGTGACGAAAGGTCAAAGTCGAATGAC,5.16
12,GCTTACGTGTCAAAGGTTATAGCATGAATAGAAT,2.29
13,GCTAGTTGGTCAGTAAAAGGTCACACATCGGTCG,3.96
14,ATCGAAAGGCCGTGAGGTGAGTATACAGAAAGGC,-0.0584
15,CCTAGCAGGCCAGGGTCACTCCAGCATTTCGCTT,2.18
16,TATACCGGGTCAAAGGCCAGAGTACGAATGTCGA,3.9
17,TAACCTAGGTCATGCGGGCCAGTATAGTGTCGGC,3.55
18,CGAACTAGGTCATTAACAGGACAGTGAATAGTAA,1.77
19,AATACAGGGTCATCGTAGGCCAGAGTCCGCACAG,5.19
20,CAAACTAGGCCAAAGGTCAAAGTCGAGCCAACCA,4.89
